# According to the supplement of paper PMC8728848:
# Only a selection was taken, and the strongest signals are over-represented in it overall.
# Experiments:
# Assay in all cases: glycan array binding signal (z-score within array); higher = stronger binding
# Conditions in all cases: glycan notation: IUPAC condensed, linker removed
# [1] = target: GlcNAc(a1-4)Gal(b1-4)GlcNAc(b1-3)Gal(b1-4)[Fuc(a1-3)]GlcNAc(b1-3)Gal(b1-4)[Fuc(a1-3)]GlcNAc
# In short: (§1)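 The Consortium for Functional Glycomics database supplied 3228 glycan arrays, of which those lacking an available protein sequence were dropped. The binding signal, a within-array Z-score, was averaged across arrays of the same protein sequence and across linkers. Negative scores can be read as non-binding.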
# [2] = target: GlcNAc(b1-2)[GlcNAc(b1-4)]Man(a1-3)[GlcNAc(b1-4)][GlcNAc(b1-2)[GlcNAc(b1-6)]Man(a1-6)]Man(b1-4)GlcNAc(b1-4)[Fuc(a1-6)]GlcNAc
# In short: as §1
# GlcNAc(b1-3)Fuc = target: GlcNAc(b1-3)Fuc
# In short: as §1
# [3] = target: GlcNAc(b1-3)Gal(b1-4)GlcNAc(b1-2)[GlcNAc(b1-3)Gal(b1-4)GlcNAc(b1-6)]Man(a1-6)[GlcNAc(b1-3)Gal(b1-4)GlcNAc(b1-2)Man(a1-3)]Man(b1-4)GlcNAc(b1-4)GlcNAc
# In short: as §1
# [4] = target: GlcNAc(b1-3)Gal(b1-4)GlcNAc(b1-3)[GlcNAc(b1-3)Gal(b1-4)GlcNAc(b1-3)]GalNAc
# In short: as §1
# Man(a1-2)Man(a1-3)Man = target: Man(a1-2)Man(a1-3)Man
# In short: as §1
# Neu5Ac(a2-3)Gal = target: Neu5Ac(a2-3)Gal
# In short: as §1
# [5] = target: Neu5Ac(a2-3)Gal(b1-3)GalNAc(b1-4)[Neu5Ac(a2-3)]Gal(b1-4)Glc
# In short: as §1
# [6] = target: Neu5Ac(a2-3)Gal(b1-3)GalNAc(b1-4)[Neu5Ac(a2-8)Neu5Ac(a2-3)]Gal(b1-4)Glc
# In short: as §1
# [7] = target: Neu5Ac(a2-3)Gal(b1-3)[Neu5Ac(a2-6)]GlcNAc(b1-3)[Fuc(a1-3)[Gal(b1-4)]GlcNAc(b1-6)]Gal(b1-4)Glc
# In short: as §1
# [8] = target: Neu5Ac(a2-3)Gal(b1-3)]Neu5Ac(a2-3)Gal(b1-4)]GlcNAc
# In short: as §1
# [9] = target: Neu5Ac(a2-3)Gal(b1-4)GlcNAc(b1-2)Man(a1-3)[GlcNAc(b1-4)][Neu5Ac(a2-3)Gal(b1-4)GlcNAc(b1-2)Man(a1-6)]Man(b1-4)GlcNAc(b1-4)GlcNAc
# In short: as §1
# [10] = target: Neu5Ac(a2-3)Gal(b1-4)GlcNAc(b1-3)[Neu5Ac(a2-3)Gal(b1-4)GlcNAc(b1-6)]GalNAc
# In short: as §1
# [11] = target: Neu5Ac(a2-3)Gal(b1-4)[Fuc(a1-3)]GlcNAc(b1-3)Gal(b1-4)GlcNAc
# In short: as §1
# [12] = target: Neu5Ac(a2-3)Gal(b1-4)[Fuc(a1-3)]GlcNAc(b1-6)[Neu5Ac(a2-3)Gal(b1-3)]GalNAc
# In short: as §1
# Neu5Ac(a2-6)Gal(b1-4)Glc = target: Neu5Ac(a2-6)Gal(b1-4)Glc
# In short: as §1
# [13] = target: Neu5Ac(a2-6)Gal(b1-4)GlcNAc(b1-2)Man
# In short: as §1
# [14] = target: Neu5Ac(a2-6)Gal(b1-4)GlcNAc(b1-2)Man(a1-6)[GlcNAc(b1-2)Man(a1-3)]Man(b1-4)GlcNAc(b1-4)GlcNAc
# In short: as §1
# [15] = target: Neu5Ac(a2-6)Gal(b1-4)GlcNAc(b1-3)Gal(b1-4)GlcNAc
# In short: as §1
# [16] = target: Neu5Ac(a2-6)Gal(b1-4)GlcNAc(b1-3)Gal(b1-4)GlcNAc(b1-3)[Neu5Ac(a2-6)Gal(b1-4)GlcNAc(b1-3)Gal(b1-4)GlcNAc(b1-6)]GalNAc
# In short: as §1
# [17] = target: Neu5Ac(a2-6)Gal(b1-4)GlcNAc(b1-3)[Neu5Ac(a2-6)Gal(b1-4)GlcNAc(b1-6)]GalNAc
# In short: as §1
# [18] = target: Neu5Ac(a2-6)Gal(b1-4)GlcNAc(b1-6)[Gal(b1-3)GlcNAc(b1-3)]Gal(b1-4)Glc
# In short: as §1
# [19] = target: Neu5Ac(a2-6)Gal(b1-4)GlcNAc(b1-6)[Gal(b1-3)]GalNAc
# In short: as §1
# [20] = target: Neu5Ac(a2-8)Neu5Ac(a2-8)Neu5Ac(a2-3)[Gal(b1-3)GalNAc(b1-4)]Gal(b1-4)Glc
# In short: as §1
binder,measurement,setting,value
PX14343E-bfa-545-24-545 (Bacteroides fragilis) (protein) LDRYPQEELSDGSFWKTPDDANKVVSDLYGYLSTWDQDNDINSDNATMGIKWAAGNVSKGIYDPADQGWSGDYANVRQCNLILSKIDEIPDYPEADKTKALGQVYFFRAYIYFNLIRSFGDVPYIDKPLDLKDMEGITRMPRAEVYEKIMADFDKAIAALPTEWGASDYGRVTKGAAMAMKARAALYYGNWDTAATEAKNVMDLGLYELYDKDNTGKYAELFWEKADGCDEFILVTQFNYPDKTHYLMGWECFPTKGWGGMNPTQSLVDAFEDSEGAPISKSKIYDPTDPFKNRDPRLEVDILHDGEEMYGVTIKVAPLASSGSTGINQHNDATETGYYGQKWLDPSLDPLSDGWNMGKDWVHIRYAEVLLTYAEAKNELQGLDPEAFDAVNQVRRRVGMPELQNTDPSKPTYCATQDDLRQRIRNEWRVEFCLEGGKRMWDIRRWGIAKDVLNAPFEGLKYKIVDNPNDPDKKVDGGKMCILYQGDPIILSGSRYSDNNYLFPVPQSEIDLNPALTQNPGY,glycan array binding signal (z-score),[1],8.96
same,glycan array binding signal (z-score),[2],-0.534
same,glycan array binding signal (z-score),GlcNAc(b1-3)Fuc,-0.635
same,glycan array binding signal (z-score),[3],0.412
same,glycan array binding signal (z-score),[4],-0.23
same,glycan array binding signal (z-score),Man(a1-2)Man(a1-3)Man,-0.688
same,glycan array binding signal (z-score),Neu5Ac(a2-3)Gal,-0.082
same,glycan array binding signal (z-score),[5],-0.236
same,glycan array binding signal (z-score),[6],-0.153
same,glycan array binding signal (z-score),[7],0.395
same,glycan array binding signal (z-score),[8],-1.08
same,glycan array binding signal (z-score),[9],0.058
same,glycan array binding signal (z-score),[10],-0.912
same,glycan array binding signal (z-score),[11],-0.873
same,glycan array binding signal (z-score),[12],0.423
same,glycan array binding signal (z-score),Neu5Ac(a2-6)Gal(b1-4)Glc,-0.096
same,glycan array binding signal (z-score),[13],-0.34
same,glycan array binding signal (z-score),[14],0.074
same,glycan array binding signal (z-score),[15],-0.139
same,glycan array binding signal (z-score),[16],2.92
same,glycan array binding signal (z-score),[17],2.89
same,glycan array binding signal (z-score),[18],-0.484
same,glycan array binding signal (z-score),[19],-0.085
same,glycan array binding signal (z-score),[20],-0.399
